# The panel holds about 83,000 compounds, 20% with a hit somewhere; the sample as a whole holds those more often.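 Assay: single dose, 48 h. Readout: percent growth (0 = no net growth; negative = cell death). Active: <10.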 Values without a mark were called inactive. Calls of active or inactive are those of the source.
# Test system: SK-MEL-28 melanoma
# Assay: NCI-60 one-dose screen, 48 h (100 = growth as untreated, 0 = no growth, -100 = all killed)
# Settings: 10 µM unless noted
row,Structure (SMILES),growth
1,C#CCNC(=O)c1cccc2c1cc(C)n2-c1nc2c(c(NCc3ccccc3)n1)CCCC2,-6.03% (active)
2,COc1ccccc1NC(=O)C1CC(c2ccc(F)cc2)=NO1 (centres undefined),107%
3,O=C1Nc2cc(-c3ccc(NC(=O)c4ccccc4)cc3)ccc2/C1=C/c1ccc[nH]1,119%
4,C=CC(=O)N[C@@H](/C=C/C(=O)OCC)Cc1ccc(-c2cc(Cl)cc(Cl)c2)cc1,39.8%
5,Cc1ccc(NC(=O)c2cc(-c3nc4ccccc4s3)c(=O)n(NS(=O)(=O)c3ccc(Cl)cc3)c2N)cc1,115%
6,O=C1Nc2cc(-c3ccc(NC(=O)C4CC4)cc3)ccc2/C1=C/c1ccc[nH]1,119%
7,O=S(=O)(NCCNc1nccc(-c2c(-c3cccc(F)c3)nc3sccn23)n1)c1ccccc1,54.3%
8,O=C(NCCNc1nccc(-c2c(-c3cccc(F)c3)nc3sccn23)n1)c1ccc(Cl)cc1,64.9%
9,COc1cc2oc(-c3cccc(C(=O)Nc4ccc(Cl)cc4)c3)cc(=O)c2c(O)c1OC,67.8%
10,O=C1OC(Cc2ccccc2)C1c1ccccc1 (centres undefined),109%
11,CC(=O)Nc1ccc(-n2cnc3cc(-c4ccc(OCCN5CCCCC5)cc4)ccc32)cc1,107%
12,O=C(N/N=C/c1ccc(Oc2ccccc2)cc1)c1cnn2c1NC(c1ccccc1)C2 (centres undefined),56.2%
13,CCN(CC)CC[n+]1cc2cc(OC)c(OC)cc2c2ccc3cc4c(cc3c21)OCO4,22.7%
14,O=Cc1cc2ccccc2nc1Oc1ccc(C(F)(F)F)cc1,107%
15,Cc1cc2nc3c4cc(C=O)ccc4n(CCN(C)C)c3nc2cc1C,37.1%
16,N#Cc1cccc(-c2ccc3c(c2)NC(=O)/C3=C\c2ccc[nH]2)c1,83.5%
17,CCc1c(Cl)nc(N)nc1Nc1ccc(C)c(C)c1,103%
18,COc1cc(NC(C)CCCNC(=O)CCC(=O)NCCCNCCCCCCCCCCNCCCNC(=O)CCC(=O)NCCCC(C)Nc2cc(OC)cc3cccnc23)c2ncccc2c1 (centres undefined),86.8% [8 µM]
19,Cc1ccccc1NS(=O)(=O)c1cccc(C(=O)Nc2ccc(Br)cc2)c1,60% [25 µM]
20,COc1cc(/C=C\C(=O)O)ccc1OCc1ccccc1,110%
21,CCCCCCCCOc1ccc(/C=N/Nc2cc(C)nc3ccc(Br)cc23)cc1,80.9%
22,S=c1cc(S)c2cc(Br)ccc2[nH]1,98%
23,CCOC(=O)CSc1nc2ccccc2c(=O)n1Cc1ccc(S(N)(=O)=O)cc1,104%
24,C=C1C(=O)O[C@H]2[C@H]1CC/C(COC(=O)NCc1c[nH]c3ccc(Cl)cc13)=C\CC[C@@]1(C)O[C@@H]21,-63% (active)

# Source: PubChem BioAssay (NCI)
